# This is a sample that favours compounds with a hit; in the whole collection about 7.6% have one here.
# MCF10A rerep: A quantitative high throughput screen for small molecules that induce DNA re-replication in MCF 10a normal breast cells; MCF 10A DNA re-replication, Hoechst nuclear intensity, 48 h; Potency, µM (doses to about 46.1 µM), without a hit: top-dose activity, positive = re-replication, hits mostly activators; 350,000 compounds, 2.9% hits; AID 624296, 2012; further: potency means the concentration at half of the fitted maximal effect; % of control where 0% means no effect; nearly all actives have a fitted effect of over 50% in size
# KCNH2 3.1 inh: qHTS for Inhibitors of KCHN2 3.1: Mutant qHTS; Potassium voltage-gated channel subfamily H member 2, brain isoform KCNH2 3.1 (human); U2OS KCNH2 3.1, thallium flux FluxOr; hits give low values; activity change, % (tested at about 1.8 µM); 340,000 compounds, 0.95% hits; AID 720553, 2013;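 active means maximum activity change below -70%; inconclusive means maximum activity change from -70% to -50%; inactive means maximum activity change above -50%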;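 further: thallium influx rate constant from kinetic fluorescence after stimulation buffer; on the % scale 0 is the no-effect control and ±100 the full control effect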
#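 Thallium flux read-out: FluxOr dye with Red40 quencher in HBSS/HEPES, 45 min at RT. Rate constants from kinetic reads were normalized to positive and negative DMSO controls. Cells: U2OS virally expressing the 3.1 isoform.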
# KB-3-1 tox: qHTS assay for MDR1-selective chemotherapeutics: Primary screen using the parental adenocarcinoma cell KB-3-1; KB-3-1 viability, CellTiter-Glo ATP luminescence, 72 h; Potency, µM (doses to about 46.1 µM), usual class: cytotoxic; 400,000 compounds, 1.4% hits; AID 1347075, 2019; further: potency means the concentration at half of the fitted maximal effect; on the % scale 0 is the no-effect control and ±100 the full control effect; nearly all actives have a fitted effect of over 60% in size
#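 KB-3-1 parental drug-naive adenocarcinoma cells in DMEM/10% FBS, incubated 72 h at 37 C with pin-transferred compounds across a concentration series. Viability by CellTiter-Glo luminescence; concentration-response curves fitted after normalization.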
# KB-V1 MDR tox: qHTS assay for MDR1-selective chemotherapeutics: Primary screen using the drug-selected MDR subline cells KB-V1. 400,000 compounds, 3.4% hits. KB-V1 MDR cells viability, CellTiter-Glo, 72 h. Potency, µM (titrated, usually from 46.1 µM), hits mostly cytotoxic; further: potency means the concentration at half of the fitted maximal effect; on the % scale 0 is the no-effect control and ±100 the full control effect; nearly all actives have a fitted effect of over 60% in size
#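 Cytotoxicity via CellTiter-Glo luminescence after 72 h compound exposure at 37 degrees C. Cells: drug-selected KB-V1 line, DMEM phenol-red free plus 10% FBS. Compounds tested at multiple concentrations; normalized data fitted to concentration-effect curves.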
# SW480 rereplic: A quantitative high throughput screen for small molecules that induce DNA re-replication in SW480 colon adenocarcinoma cells. SW480 DNA re-replication, Hoechst DNA content imaging, 48 h. Potency, µM (doses to about 46.1 µM), without a hit: at the top dose re-replication activation, hits mostly activators. 340,000 compounds, 1.8% hits; further: potency means the concentration at half of the fitted maximal effect; % of control where 0% means no effect; nearly all actives have a fitted effect of over 55% in size
#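 Image-based read-out: total Hoechst fluorescence of nuclei (405 nm excitation, 500-530 nm emission), with hits raising the fraction of high-intensity nuclei. SW480 colon cells incubated 48 hr with compounds at 37 C.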
# hERG WT inh: qHTS for Inhibitors of KCHN2 3.1: Wildtype qHTS. U2OS, BacMam KCNH2, thallium flux FluxOr; hits give low values. Voltage-gated inwardly rectifying potassium channel KCNH2 (Homo sapiens), Q12809. activity change, % at 1.84 µM. AID 720551, 2013. 340,000 compounds, 0.37% hits;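 active means maximum activity change below -70%; inconclusive means maximum activity change between -70% and -50%; inactive means maximum activity change above -50%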; further: on the % scale 0 is the no-effect control and ±100 the full control effect
# Target sequence (Q12809 whole entry, looked up): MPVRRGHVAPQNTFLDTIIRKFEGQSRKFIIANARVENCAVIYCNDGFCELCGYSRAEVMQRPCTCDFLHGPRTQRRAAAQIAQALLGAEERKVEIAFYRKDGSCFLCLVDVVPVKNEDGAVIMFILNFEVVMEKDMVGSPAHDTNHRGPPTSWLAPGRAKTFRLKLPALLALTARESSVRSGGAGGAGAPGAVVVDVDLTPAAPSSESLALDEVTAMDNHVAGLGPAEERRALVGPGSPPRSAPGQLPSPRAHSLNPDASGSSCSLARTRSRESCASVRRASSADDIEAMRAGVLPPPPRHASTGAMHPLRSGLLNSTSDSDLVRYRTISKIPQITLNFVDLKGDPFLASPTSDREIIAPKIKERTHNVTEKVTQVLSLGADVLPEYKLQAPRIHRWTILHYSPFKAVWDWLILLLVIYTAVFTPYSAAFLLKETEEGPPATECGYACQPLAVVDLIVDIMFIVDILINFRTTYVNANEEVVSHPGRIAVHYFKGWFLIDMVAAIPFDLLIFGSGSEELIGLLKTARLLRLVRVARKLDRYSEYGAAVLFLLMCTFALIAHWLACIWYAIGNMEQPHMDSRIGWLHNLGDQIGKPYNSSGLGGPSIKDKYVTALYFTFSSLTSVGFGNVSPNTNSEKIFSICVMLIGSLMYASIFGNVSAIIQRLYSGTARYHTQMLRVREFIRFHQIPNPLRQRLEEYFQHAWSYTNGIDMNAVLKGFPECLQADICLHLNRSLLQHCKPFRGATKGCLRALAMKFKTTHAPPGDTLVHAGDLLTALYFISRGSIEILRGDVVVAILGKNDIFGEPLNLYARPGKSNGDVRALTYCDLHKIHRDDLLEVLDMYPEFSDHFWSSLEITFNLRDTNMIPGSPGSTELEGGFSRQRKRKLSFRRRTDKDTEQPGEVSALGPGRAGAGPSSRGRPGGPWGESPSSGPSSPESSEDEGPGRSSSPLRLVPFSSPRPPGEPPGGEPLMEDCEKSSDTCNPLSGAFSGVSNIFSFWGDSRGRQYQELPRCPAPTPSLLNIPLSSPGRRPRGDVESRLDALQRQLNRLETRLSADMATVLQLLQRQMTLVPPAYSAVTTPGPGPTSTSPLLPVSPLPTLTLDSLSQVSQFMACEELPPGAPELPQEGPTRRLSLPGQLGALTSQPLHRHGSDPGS
#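 U2OS cells were transduced with wild-type KCNH2 virus (2.03 x 10^8 / mL) for 4 h at room temperature, then cultured overnight at 37 C. Thallium flux was read with FluxOr dye. Rate constants were normalized to DMSO controls.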
# The depositor's hits bear a star; i = inactive; ? = inconclusive; . = not tested or not shown; [ ] = remark or other dose. Unless noted, the call rests on the fitted dose curve; in most records, active means well fitted curve in the direction sought with a large enough effect; inconclusive means small, poorly fitted or top-dose-only effect, or another doubt; inactive means no such curve, though single readings can be large; an effect the other way counts as inactive or inconclusive.
SMILES,MCF10A rerep,KCNH2 3.1 inh,KB-3-1 tox,KB-V1 MDR tox,SW480 rereplic,hERG WT inh
O=C(Nc1ccc(Br)cc1)c1cccc(S(=O)(=O)Nc2ccccn2)c1,?,.,i,?,-2%,-191*
O=C(NC1CCCC1)c1sc(=S)n2c1[nH]c(=O)c1ccccc12,?,-13,12µM*,?,?,-6
COc1ccc(C(C(=O)NC2CCCC2)N(C(=O)c2snc(-c3ccc(F)cc3)c2N)c2cccc(F)c2)cc1 (stereo not given),?,-19,i,i,21µM*,-19
COc1cccc(C2=CC(c3ccc(OC)c(OC)c3OC)n3ncnc3N2)c1 (stereo not given),.,.,i,i,.,.
C(=C\CSc1nnnn1-c1ccccc1)/CSc1nnnn1-c1ccccc1,67%[0.0737 µM],-10,i,?,2%,3
CCn1c2ccccc2c2cc(NC(=O)c3cccc([N+](=O)[O-])c3)ccc21,?,-19,i,i,?,7
CCCc1cc(-c2nc(N)ncc2-c2csc(C)n2)c(O)cc1OC,12%,-2,i,i,-51%,.
CCOC(=O)c1[nH]ncc1CN1CCN(Cc2ccccc2)C(CCO)C1 (stereo not given),2%,13,i,i,-13%,-15
C(=C\c1ccccc1)/CN1CCN(c2ncnc3c2oc2ccccc23)CC1,79%,-19,?,3.7µM*,19%,35
COc1ccc(CN2CCNC(=O)C2CC(=O)NCCC2=CCCCC2)c(F)c1 (stereo not given),2%,2,i,i,-6%,14
Cc1cc(-c2cc(-c3ccccc3)on2)nc(NC2CCCC2)n1,?,-70*,i,i,2%,0
COc1ccccc1CNC(=O)CN1C(=O)NC2(CCCc3sccc32)C1=O (stereo not given),1%,10,i,i,-10%,-236*
O=C(CNS(=O)(=O)c1cccc(Cl)c1)Nc1ccc(-c2nc3ccccc3s2)cc1,2%,-74*,i,i,-5%,-8
CCN(CC)c1ccc(-c2nc(-c3ccncc3)no2)cc1[N+](=O)[O-],.,.,i,i,.,.
O=Cc1ccc(Sc2nnc(-c3ccccc3)o2)c([N+](=O)[O-])c1,2.9µM*,-11,?,?,?,2
CC1(C)CC2(CCO1)OC(=O)CC2C(=O)Nc1ccc(Cl)cc1[N+](=O)[O-] (stereo not given),-1%,11,i,i,-11%,0
CCOC(=O)c1cccc(NC(=O)/C=C/c2cccc([N+](=O)[O-])c2)c1,-4%,-16,i,i,-11%,2
COc1cc(OC)cc(C(=O)N2CCN(C(=O)c3cccs3)CC2)c1,-2%,?,i,i,0%,9
O=C1Oc2ccccc2C2(O)C3CCCCCC3C12 (stereo not given),9%,10,i,i,1%,-8
O=C1NC(c2ccccn2)Nc2sc3c(c21)CCC3 (stereo not given),16µM*,16,i,i,0%,3
Cc1ccc(Nc2ccc(N3CCN(c4ccc([N+](=O)[O-])cc4)CC3)nn2)cc1,-4%,-109*,i,i,0%,-86*
Cc1ccc(CC(=O)Nc2c(C(=O)N3CCN(c4ccccc4F)CC3)oc3ccccc23)cc1,.,.,i,i,.,.
O=C(NC(=S)N(Cc1ccccc1)Cc1ccccc1)c1ccccc1F,19%,-21,i,i,1.6µM*,?
O=C(c1ccco1)N1CCN(c2nc(C(F)(F)F)nc3c2nnn3Cc2ccccc2)CC1,16%,-2,?,2.3µM*,17%,10
COC(=O)c1c(NC(=O)Cn2cnc([N+](=O)[O-])n2)sc2c1CCC(C)C2 (stereo not given),?,6,i,16µM*,13%,-22
SMILES,MCF10A rerep,KCNH2 3.1 inh,KB-3-1 tox,KB-V1 MDR tox,SW480 rereplic,hERG WT inh
COc1ccc(NC(=O)c2c3c(nc4ccccc24)CCC3)cc1S(=O)(=O)N1CCOCC1,-3%,4,i,?,-47%,2
CN(Cc1ccccc1)c1nc(N)c([N+](=O)[O-])c(NCc2ccccc2)n1,?,-22,?,18µM*,-2%,-23
Nc1ncnc2c1ncn2[C@@H]1O[C@H](CO)[C@@H](O)[C@@H]1O,7.3µM*,30,i,i,-57%,15
CC(C)c1cc(Cn2c3ccccc3c(=O)n2C(C)CBr)on1 (stereo not given),.,.,i,i,.,.
O=C1OCC2=C1C(c1ccc3c(c1)OCO3)c1cc3c(cc1O2)OCO3 (stereo not given),8.2µM*,-5,3.3µM*,1.5µM*,4.6µM*,-4
CC(=O)c1cc(C#N)c(SCc2ccncc2)nc1C,-1%,20,i,i,0%,2
CCCN(C)C[C@@H]1OCCCC[C@@H](C)Oc2ccc(NC(=O)c3ccccc3)cc2C(=O)N([C@H](C)CO)C[C@@H]1C,.,.,4.6µM*,i,.,.
CC(=O)O[C@]1(C(C)=O)CCC2C3CCC4=CC(=O)CCC4(C)C3(F)C(O)CC21C (stereo not given in full),4%,.,.,.,-15%,.
O=C(Cc1ccc(F)cc1)NCCc1ccccc1,-9%,?,i,i,-4%,-5
COc1ccc2c(C)c(CCC(=O)NCCc3ccccc3)c(=O)oc2c1,.,.,i,?,.,.
CCN(c1ccccc1)S(=O)(=O)c1ccc(C(=O)Nc2nnc(CSC)o2)cc1,?,14,?,?,?,-17
COc1cccc(NC(=O)Cn2c(=O)n(Cc3ccc(C(=O)NCc4ccc(C)cc4)cc3)c(=O)c3ccccc32)c1,.,.,i,i,.,.
Cc1cccc(NC(=O)CN2C(=O)S/C(=C\c3ccc(-c4cccc(C(=O)O)c4C)o3)C2=O)c1,23µM*,-1,i,i,?,2
CN1CCN(c2nc(-c3ccc(Br)cc3)nnc2-c2ccccc2)CC1,?,-18,i,26µM*,0%,22
O=C(Nc1ccccc1C(F)(F)F)C1CCCC1,0%,-3,i,i,-5%,-20
COc1ccccc1Cc1c(-c2ccc(Cl)cc2)nc2ccc(Br)cn12,.,.,i,i,.,.

# High-throughput results: PubChem BioAssay, National Center for Advancing Translational Sciences (NCATS)
